Records with an inconclusive call do not appear. Activity calls are given as the source filed them. Rule for the calls, unless noted: active = hit-call score of the fitted dose curve at least 0.9, where 1 is the maximum; inactive = score below 0.9.
Key:
[1] = read-out: Monokine induced gamma interferon (MIG), CXCL9 (gene 4283); assay: BSK_SAg_MIG: BioMAP Diversity Plus: SAg Assay for Monokine induced gamma interferon (MIG) Biomarker Activity (AID 2283092); settings: primary human HUVEC with PBMC; actives raise or lower the signal
How it was run: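 ELISA readout of MIG/CXCL9; primary human umbilical vein endothelial cells co-cultured with peripheral blood mononuclear cells; 24 h post-dose; gain/loss fit vs DMSO baseline.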

[2] = read-out: Interleukin-8 (IL8), CXCL8 (gene 3576); assay: BSK_SAg_IL8: BioMAP Diversity Plus: SAg Assay for Interleukin-8 (IL8) Biomarker Activity (AID 2283094); settings: primary human HUVEC with PBMC; actives raise or lower the signal
How it was run: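 Primary human endothelial cells with PBMC, exposed 24 h; IL-8 determined by ELISA, analysed bidirectionally relative to DMSO.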

[3] = BSK_SAg_Proliferation: Cell Proliferation Assessment in the BioMAP Diversity Plus: SAg Assay (AID 2283095); settings: primary human HUVEC with PBMC;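 note: relative cell number as total protein by SRB absorbance in sub-confluent culture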
How it was run: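 A human primary co-culture of umbilical vein endothelium and blood mononuclear cells receives compound; relative cell number is quantified at 96 h by SRB staining and 560 nm absorbance, with DMSO-referenced bidirectional curve fitting.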

[4] = BSK_SAg_SRB: Viability Assessment in the BioMAP Diversity Plus: SAg Assay (AID 2283096); settings: primary human HUVEC with PBMC;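 note: cells read one day after compound addition; hits may be either gain or loss of signal compared with DMSO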
How it was run: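 SRB absorbance at 560 nm served as the viability read-out. Cells (HUVEC plus peripheral blood mononuclear cells) were TCA-fixed and stained 24 h post-dosing; activity fitted in both directions against DMSO controls.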

[5] = biological target: human CYP1A2, CYP1A2 (gene 1544) (UniProt P05177); assay: NVS_ADME_hCYP1A2: NovaScreen (NVS) CYP450-related Enzyme Activity (ADME) Assay for human CYP1A2 (AID 2283102; active = hit-call score of the fitted dose curve at least 0.9, where 1 is the maximum;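 for AC50: potency for inhibition since loss of fluorescence marks reduced CYP1A2 activity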)
How it was run: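 Fluorescence-intensity enzyme activity read-out, taken 0.5 h post-dosing, using insect-cell-derived recombinant CYP1A2 and specific fluorescent substrate. Acetonitrile served as negative control/baseline. Single-concentration duplicate screen at 10 uM, then concentration-response follow-up.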

[6] = biological target: Cytochrome P450 2C19 (Homo sapiens) (UniProt P33261); assay: NVS_ADME_hCYP2C19: NovaScreen (NVS) CYP450-related Enzyme Activity (ADME) Assay for human CYP2C19 (AID 2283113; active = hit-call score of the fitted dose curve at least 0.9, where 1 is the maximum;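 for AC50: potency for inhibition seen as loss of fluorescent signal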)
How it was run: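 Recombinant insect-cell-expressed enzyme, fluorescent substrate, 1 h after chemical addition, fluorescence intensity. Baseline = acetonitrile vehicle; activity scored as signal loss. Primary HTS single concentration 10 uM, duplicate; actives retested in concentration series.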

[7] = biological target: Cytochrome P450 2C18 (Homo sapiens) (UniProt P33260); assay: NVS_ADME_hCYP2C18: NovaScreen (NVS) CYP450-related Enzyme Activity (ADME) Assay for human CYP2C18 (AID 2283103)
Sequence of Cytochrome P450 2C18 (Homo sapiens) (P33260 whole entry, looked up): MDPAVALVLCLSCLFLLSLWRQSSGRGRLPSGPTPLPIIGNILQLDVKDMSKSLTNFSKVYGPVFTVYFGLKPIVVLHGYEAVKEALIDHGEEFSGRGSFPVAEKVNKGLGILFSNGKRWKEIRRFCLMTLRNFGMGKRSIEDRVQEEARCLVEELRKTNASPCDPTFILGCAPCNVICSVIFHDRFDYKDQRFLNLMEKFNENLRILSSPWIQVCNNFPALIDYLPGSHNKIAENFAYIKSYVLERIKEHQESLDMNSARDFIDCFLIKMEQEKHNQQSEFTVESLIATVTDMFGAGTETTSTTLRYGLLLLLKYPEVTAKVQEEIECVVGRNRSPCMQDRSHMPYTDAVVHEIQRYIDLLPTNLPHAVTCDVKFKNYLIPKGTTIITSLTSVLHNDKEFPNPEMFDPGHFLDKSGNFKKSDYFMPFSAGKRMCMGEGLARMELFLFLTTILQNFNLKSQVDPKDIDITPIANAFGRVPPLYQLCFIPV
How it was run: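 Enzyme activity measured by fluorescence 0.5 h after compound addition, using recombinant CYP2C18 and a specific substrate. Actives from duplicate 10 uM screening were retested in concentration series (top 20 uM); acetonitrile served as negative baseline.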

[8] = biological target: human CYP2D6, CYP2D6 (gene 1565) (UniProt P10635); assay: NVS_ADME_hCYP2D6: NovaScreen (NVS) CYP450-related Enzyme Activity (ADME) Assay for human CYP2D6 (AID 2283107; active = hit-call score of the fitted dose curve at least 0.9, where 1 is the maximum)
Sequence of human CYP2D6, CYP2D6 (gene 1565) (P10635 whole entry, looked up): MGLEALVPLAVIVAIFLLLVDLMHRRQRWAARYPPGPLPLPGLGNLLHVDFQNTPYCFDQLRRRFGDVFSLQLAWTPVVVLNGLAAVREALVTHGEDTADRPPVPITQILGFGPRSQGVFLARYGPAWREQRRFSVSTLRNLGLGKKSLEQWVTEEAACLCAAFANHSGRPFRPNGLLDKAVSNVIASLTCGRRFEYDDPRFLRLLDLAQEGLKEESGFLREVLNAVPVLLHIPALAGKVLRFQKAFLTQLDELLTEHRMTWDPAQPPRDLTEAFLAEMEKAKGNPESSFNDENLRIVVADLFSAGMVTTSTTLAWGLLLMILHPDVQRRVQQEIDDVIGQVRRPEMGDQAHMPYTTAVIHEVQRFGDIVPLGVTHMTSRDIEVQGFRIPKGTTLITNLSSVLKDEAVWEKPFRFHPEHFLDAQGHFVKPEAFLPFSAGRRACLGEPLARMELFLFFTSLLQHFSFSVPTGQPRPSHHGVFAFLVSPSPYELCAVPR
How it was run: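 Fluorescence intensity read 1 h post-dosing; insect-cell-expressed recombinant protein with fluorogenic substrate, no cells. Activity is scored as signal loss relative to acetonitrile baseline, first at a single 10 uM concentration in duplicate, then as concentration series for confirmed actives.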

[9] = biological target: human CYP2C9, CYP2C9 (gene 1559) (UniProt P11712); assay: NVS_ADME_hCYP2C9: NovaScreen (NVS) CYP450-related Enzyme Activity (ADME) Assay for human CYP2C9 (AID 2283108; active = hit-call score of the fitted dose curve at least 0.9, where 1 is the maximum)
Sequence of human CYP2C9, CYP2C9 (gene 1559) (P11712 whole entry, looked up): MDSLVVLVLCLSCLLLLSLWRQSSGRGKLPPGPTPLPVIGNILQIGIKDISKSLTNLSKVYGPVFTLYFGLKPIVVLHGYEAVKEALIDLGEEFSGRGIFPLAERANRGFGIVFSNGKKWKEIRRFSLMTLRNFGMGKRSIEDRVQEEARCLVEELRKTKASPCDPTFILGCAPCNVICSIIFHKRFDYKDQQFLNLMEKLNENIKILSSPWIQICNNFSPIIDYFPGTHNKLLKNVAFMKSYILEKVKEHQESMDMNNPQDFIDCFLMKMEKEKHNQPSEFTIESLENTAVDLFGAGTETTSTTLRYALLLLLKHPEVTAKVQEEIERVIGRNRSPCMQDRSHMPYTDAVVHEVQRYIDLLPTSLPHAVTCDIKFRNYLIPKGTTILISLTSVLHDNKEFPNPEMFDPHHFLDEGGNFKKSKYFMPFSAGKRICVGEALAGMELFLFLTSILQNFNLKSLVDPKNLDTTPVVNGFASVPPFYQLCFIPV
How it was run: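 Fluorescence readout of CYP2C9 activity (SF9-expressed human enzyme) at 0.75 h. The primary screen used 10 uM in duplicate, with concentration-response follow-up for actives; acetonitrile was the negative control.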

[10] = biological target: human CYP19A1, CYP19A1 (gene 1588) (UniProt P11511); assay: NVS_ADME_hCYP19A1: NovaScreen (NVS) CYP450-related Enzyme Activity (ADME) Assay for human CYP19A1 (AID 2283098; active = hit-call score of the fitted dose curve at least 0.9, where 1 is the maximum)
Sequence of human CYP19A1, CYP19A1 (gene 1588) (P11511 whole entry, looked up): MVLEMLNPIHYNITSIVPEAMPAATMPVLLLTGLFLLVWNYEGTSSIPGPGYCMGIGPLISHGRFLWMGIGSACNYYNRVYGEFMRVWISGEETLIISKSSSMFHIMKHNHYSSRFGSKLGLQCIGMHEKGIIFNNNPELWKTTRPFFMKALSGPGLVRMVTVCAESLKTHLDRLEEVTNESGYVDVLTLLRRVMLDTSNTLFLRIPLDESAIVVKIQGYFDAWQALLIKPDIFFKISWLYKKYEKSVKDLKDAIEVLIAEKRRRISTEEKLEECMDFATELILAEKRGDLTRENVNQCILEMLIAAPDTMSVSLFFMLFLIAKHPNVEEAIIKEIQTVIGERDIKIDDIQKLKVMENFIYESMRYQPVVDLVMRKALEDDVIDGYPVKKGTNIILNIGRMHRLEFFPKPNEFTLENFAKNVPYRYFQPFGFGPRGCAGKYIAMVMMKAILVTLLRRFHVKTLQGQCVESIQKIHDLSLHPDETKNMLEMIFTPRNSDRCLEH
How it was run: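 Primary testing was in duplicate at a single 10 uM concentration, with actives followed up in concentration-response series. Fluorescence read-out of recombinant enzyme activity at 0.5 h, cell-free. Acetonitrile was the negative-control baseline.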

[11] = biological target: Cytochrome P450 3A4 (Homo sapiens) (UniProt P08684); assay: NVS_ADME_hCYP3A4: NovaScreen (NVS) CYP450-related Enzyme Activity (ADME) Assay for human CYP3A4 (AID 2283110; active = hit-call score of the fitted dose curve at least 0.9, where 1 is the maximum)
Sequence of Cytochrome P450 3A4 (Homo sapiens) (P08684 whole entry, looked up): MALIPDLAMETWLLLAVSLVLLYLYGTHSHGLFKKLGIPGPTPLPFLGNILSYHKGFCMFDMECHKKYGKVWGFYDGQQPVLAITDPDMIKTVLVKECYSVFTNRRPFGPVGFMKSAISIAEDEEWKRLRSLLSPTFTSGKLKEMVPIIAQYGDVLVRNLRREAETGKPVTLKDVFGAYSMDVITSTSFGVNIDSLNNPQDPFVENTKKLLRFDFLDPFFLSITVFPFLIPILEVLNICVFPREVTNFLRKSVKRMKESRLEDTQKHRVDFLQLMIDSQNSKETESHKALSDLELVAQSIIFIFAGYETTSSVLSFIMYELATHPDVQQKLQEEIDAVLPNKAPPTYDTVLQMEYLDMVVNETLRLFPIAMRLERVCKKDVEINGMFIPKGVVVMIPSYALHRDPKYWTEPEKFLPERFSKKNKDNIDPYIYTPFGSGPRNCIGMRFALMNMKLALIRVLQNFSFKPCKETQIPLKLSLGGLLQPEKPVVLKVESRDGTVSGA
How it was run: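 Compounds screened in duplicate at 10 uM, with follow-up concentration-response for actives, against insect-cell-expressed recombinant enzyme. Activity read by fluorescence 0.33 h after dosing; loss of signal versus acetonitrile control indicates inhibition.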

[12] = biological target: human CYP2A6, CYP2A6 (gene 1548) (UniProt P11509); assay: NVS_ADME_hCYP2A6: NovaScreen (NVS) CYP450-related Enzyme Activity (ADME) Assay for human CYP2A6 (AID 2283099; active = hit-call score of the fitted dose curve at least 0.9, where 1 is the maximum)
Sequence of human CYP2A6, CYP2A6 (gene 1548) (P11509 whole entry, looked up): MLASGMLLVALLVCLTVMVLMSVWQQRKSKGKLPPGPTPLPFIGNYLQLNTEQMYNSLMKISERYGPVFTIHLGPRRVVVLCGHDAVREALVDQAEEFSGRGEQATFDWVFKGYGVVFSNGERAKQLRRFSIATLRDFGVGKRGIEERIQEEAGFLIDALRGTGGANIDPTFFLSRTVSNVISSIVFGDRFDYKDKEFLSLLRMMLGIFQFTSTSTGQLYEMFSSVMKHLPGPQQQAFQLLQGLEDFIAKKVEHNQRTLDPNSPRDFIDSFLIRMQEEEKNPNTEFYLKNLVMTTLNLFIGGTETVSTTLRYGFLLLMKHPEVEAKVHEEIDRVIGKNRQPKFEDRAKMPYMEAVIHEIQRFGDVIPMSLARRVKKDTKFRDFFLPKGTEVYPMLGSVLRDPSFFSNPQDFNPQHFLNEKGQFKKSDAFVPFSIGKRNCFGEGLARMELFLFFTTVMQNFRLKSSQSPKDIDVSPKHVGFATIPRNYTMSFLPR
How it was run: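 Insect-cell-expressed human CYP2A6 enzyme activity measured by fluorescence intensity 0.5 hour post-dosing. Compounds screened at 10 uM in duplicate, then hits tested singly in concentration series (max 20 uM); acetonitrile baseline.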

[13] = biological target: human CYP2J2, CYP2J2 (gene 1573) (UniProt P51589); assay: NVS_ADME_hCYP2J2: NovaScreen (NVS) CYP450-related Enzyme Activity (ADME) Assay for human CYP2J2 (AID 2283106; active = hit-call score of the fitted dose curve at least 0.9, where 1 is the maximum)
Sequence of human CYP2J2, CYP2J2 (gene 1573) (P51589 whole entry, looked up): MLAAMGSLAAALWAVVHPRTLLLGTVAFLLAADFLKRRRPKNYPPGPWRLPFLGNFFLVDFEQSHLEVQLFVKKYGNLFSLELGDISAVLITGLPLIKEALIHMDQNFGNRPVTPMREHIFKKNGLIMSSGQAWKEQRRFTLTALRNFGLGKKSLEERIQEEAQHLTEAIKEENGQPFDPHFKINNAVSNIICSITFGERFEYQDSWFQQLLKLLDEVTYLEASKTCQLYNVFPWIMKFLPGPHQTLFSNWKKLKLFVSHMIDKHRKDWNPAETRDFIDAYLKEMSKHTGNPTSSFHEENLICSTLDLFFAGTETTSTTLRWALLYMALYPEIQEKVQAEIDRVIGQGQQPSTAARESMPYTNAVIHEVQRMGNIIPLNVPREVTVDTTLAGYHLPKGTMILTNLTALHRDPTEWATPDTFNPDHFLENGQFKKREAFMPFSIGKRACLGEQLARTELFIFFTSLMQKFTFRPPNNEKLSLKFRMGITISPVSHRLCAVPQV
How it was run: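 Chemicals were first tested at 10 uM in duplicate, and hits meeting criteria such as 30% inhibition were run in singleton concentration series with a 20 uM top concentration. Enzyme activity of recombinant CYP2J2 was measured by fluorescence after 1 h, relative to acetonitrile.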

[14] = biological target: rat CYP1A2, Cyp1a2 (gene 24297) (UniProt P04799); assay: NVS_ADME_rCYP1A2: NovaScreen (NVS) CYP450-related Enzyme Activity (ADME) Assay for rat CYP1A2 (AID 2283115; active = hit-call score of the fitted dose curve at least 0.9, where 1 is the maximum)
How it was run: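 Primary testing ran in duplicate at 10 uM, with actives re-tested across concentration series. Fluorescence intensity from substrate turnover by recombinant protein, measured 1 hour post-dosing, with signal loss scored against acetonitrile vehicle.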

rat CYP2B1, gene 24300 = assay: NVS_ADME_rCYP2B1: NovaScreen (NVS) CYP450-related Enzyme Activity (ADME) Assay for rat CYP2B1 (AID 2283117; active = hit-call score of the fitted dose curve at least 0.9, where 1 is the maximum)
How it was run: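 Cell-free fluorescence enzyme assay, recombinant rat CYP2B1, 0.75 h after dosing. Single-concentration duplicates at 10 uM preceded concentration series (max 20 uM) for actives; acetonitrile as negative-control baseline.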

[15] = biological target: human CYP2B6, CYP2B6 (gene 1555) (UniProt P20813); assay: NVS_ADME_hCYP2B6: NovaScreen (NVS) CYP450-related Enzyme Activity (ADME) Assay for human CYP2B6 (AID 2283101; active = hit-call score of the fitted dose curve at least 0.9, where 1 is the maximum)
Sequence of human CYP2B6, CYP2B6 (gene 1555) (P20813 whole entry, looked up): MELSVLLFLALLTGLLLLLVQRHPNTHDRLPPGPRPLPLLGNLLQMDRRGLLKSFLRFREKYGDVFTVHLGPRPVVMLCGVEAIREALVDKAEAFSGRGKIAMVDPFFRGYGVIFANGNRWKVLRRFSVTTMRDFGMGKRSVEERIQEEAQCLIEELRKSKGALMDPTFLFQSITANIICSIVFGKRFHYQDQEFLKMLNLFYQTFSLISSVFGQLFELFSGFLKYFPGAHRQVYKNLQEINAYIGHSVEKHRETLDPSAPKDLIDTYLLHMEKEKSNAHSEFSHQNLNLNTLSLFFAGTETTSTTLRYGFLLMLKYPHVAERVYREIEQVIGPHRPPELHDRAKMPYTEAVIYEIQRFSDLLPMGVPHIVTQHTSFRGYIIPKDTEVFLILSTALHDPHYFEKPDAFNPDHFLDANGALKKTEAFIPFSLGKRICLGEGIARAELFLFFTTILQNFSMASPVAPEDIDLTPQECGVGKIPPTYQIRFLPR
How it was run: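 Fluorescence-based enzyme activity of recombinant human CYP2B6, measured 1 h post-dose against acetonitrile vehicle baseline. Screened at a single concentration of 10 uM in duplicate before concentration-response follow-up.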

[16] = biological target: rat CYP2A2, Cyp2a2 (gene 24895) (UniProt P15149); assay: NVS_ADME_rCYP2A2: NovaScreen (NVS) CYP450-related Enzyme Activity (ADME) Assay for rat CYP2A2 (AID 2283116; active = hit-call score of the fitted dose curve at least 0.9, where 1 is the maximum)
Sequence of rat CYP2A2, Cyp2a2 (gene 24895) (P15149 whole entry, looked up): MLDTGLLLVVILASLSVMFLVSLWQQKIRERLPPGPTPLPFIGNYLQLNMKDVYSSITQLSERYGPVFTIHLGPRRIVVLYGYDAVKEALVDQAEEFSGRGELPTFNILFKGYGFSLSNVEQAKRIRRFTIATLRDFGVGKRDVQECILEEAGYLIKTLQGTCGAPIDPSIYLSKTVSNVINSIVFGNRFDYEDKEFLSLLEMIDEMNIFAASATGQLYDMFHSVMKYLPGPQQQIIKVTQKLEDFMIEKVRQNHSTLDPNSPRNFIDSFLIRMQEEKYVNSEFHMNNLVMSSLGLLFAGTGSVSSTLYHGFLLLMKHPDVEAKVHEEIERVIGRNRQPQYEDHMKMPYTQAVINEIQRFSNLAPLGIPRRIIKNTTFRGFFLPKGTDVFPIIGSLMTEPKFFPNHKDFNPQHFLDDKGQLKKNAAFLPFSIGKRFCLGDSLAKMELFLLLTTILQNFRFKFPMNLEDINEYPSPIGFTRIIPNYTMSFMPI
How it was run: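 Compounds first tested in duplicate at 10 uM, then in singleton concentration series up to 20 uM when over threshold. Activity of the recombinant enzyme read by fluorescence at 0.2 h, normalised to acetonitrile vehicle.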

[17] = biological target: human CYP2C8, CYP2C8 (gene 1558) (UniProt P10632); assay: NVS_ADME_hCYP2C8: NovaScreen (NVS) CYP450-related Enzyme Activity (ADME) Assay for human CYP2C8 (AID 2283104)
Sequence of human CYP2C8, CYP2C8 (gene 1558) (P10632 whole entry, looked up): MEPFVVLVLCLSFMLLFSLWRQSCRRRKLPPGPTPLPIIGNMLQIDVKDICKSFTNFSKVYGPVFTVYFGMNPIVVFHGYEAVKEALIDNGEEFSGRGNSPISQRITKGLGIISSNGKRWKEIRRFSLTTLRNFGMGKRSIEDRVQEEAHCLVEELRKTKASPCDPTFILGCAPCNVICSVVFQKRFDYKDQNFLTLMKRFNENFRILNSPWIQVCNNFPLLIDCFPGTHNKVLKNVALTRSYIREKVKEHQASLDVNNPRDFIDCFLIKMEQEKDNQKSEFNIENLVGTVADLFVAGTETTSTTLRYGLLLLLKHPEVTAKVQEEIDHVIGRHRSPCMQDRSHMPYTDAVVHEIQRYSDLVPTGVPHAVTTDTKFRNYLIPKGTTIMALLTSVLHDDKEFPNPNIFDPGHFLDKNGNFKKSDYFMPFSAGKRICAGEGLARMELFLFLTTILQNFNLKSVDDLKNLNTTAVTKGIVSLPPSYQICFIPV
How it was run: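 Fluorescence readout of substrate turnover by recombinant CYP2C8 after 0.5 h, baseline acetonitrile. Single-concentration duplicate screen at 10 uM preceded singleton concentration series (max 20 uM) for compounds passing the inhibition threshold.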

Structure (SMILES): Fc1ccc(Oc2ccnc3cc(Cl)cc(Cl)c23)cc1
- AC50 [1]: 30.6 µM (active)
- AC50 [2]: 15.9 µM (active)
- AC50 [3]: 22.7 µM (active)
- AC50 [4]: 25.5 µM (active)
- AC50 [5]: 7.42 µM (active)
- outcome [6]: inactive

Structure (SMILES): CCOC(=O)C(Cl)Cc1cc(-n2nc(C)n(C(F)F)c2=O)c(F)cc1Cl (centres undefined)
- outcome [1]: inactive
- outcome [2]: inactive
- AC50 [3]: 21.2 µM (active)
- outcome [4]: inactive
- outcome [5]: inactive
- outcome [7]: inactive
- AC50 [6]: 10 µM (active)

Structure (SMILES): C=CCC1=C(C)[C@@H](OC(=O)[C@@H]2[C@@H](C=C(C)C)C2(C)C)CC1=O
- AC50 [1]: 38.9 µM (active)
- AC50 [2]: 25.3 µM (active)
- AC50 [3]: 33.8 µM (active)
- AC50 [4]: 29.2 µM (active)
- AC50 [8]: 10 µM (active)
- AC50 [9]: 5.73 µM (active)
- AC50 [6]: 6.39 µM (active)

Structure (SMILES): C#CCOS(=O)OC1CCCCC1Oc1ccc(C(C)(C)C)cc1 (centres undefined)
- AC50 [1]: 16.7 µM (active)
- AC50 [2]: 1.92 µM (active)
- AC50 [3]: 1.16 µM (active)
- AC50 [4]: 10.8 µM (active)
- outcome [10]: inactive
- outcome [5]: inactive
- AC50 [7]: 10 µM (active)
- outcome [9]: inactive
- outcome [11]: inactive
- AC50 [6]: 14.3 µM (active)

Structure (SMILES): CN(C)C(=S)SSC(=S)N(C)C
- AC50 [1]: 36.6 µM (active)
- AC50 [2]: 18.6 µM (active)
- AC50 [4]: 35.3 µM (active)
- outcome [12]: inactive
- AC50 [7]: 2.26 µM (active)
- AC50 [13]: 6.56 µM (active)
- AC50 [8]: 2.15 µM (active)
- AC50 [9]: 1.92 µM (active)
- outcome [11]: inactive
- AC50 [6]: 0.78 µM (active)
- outcome [14]: inactive
- AC50 (rat CYP2B1, gene 24300): 2.11 µM (active)

Structure (SMILES): N#Cc1cc(Br)c(O)c(Br)c1
- outcome [1]: inactive
- AC50 [2]: 30.5 µM (active)
- AC50 [3]: 33.4 µM (active)
- AC50 [4]: 20 µM (active)
- outcome [8]: inactive

Structure (SMILES): O=C(O)c1nc(Cl)ccc1Cl
- outcome [1]: inactive
- outcome [2]: inactive
- outcome [3]: inactive
- outcome [4]: inactive
- outcome [11]: inactive
- outcome [6]: inactive

Structure (SMILES): N#CC(CCc1ccc(Cl)cc1)(Cn1cncn1)c1ccccc1 (centres undefined)
- outcome [1]: inactive
- outcome [2]: inactive
- AC50 [3]: 8.6 µM (active)
- outcome [4]: inactive
- outcome [10]: inactive
- AC50 [15]: 0.429 µM (active)
- AC50 [7]: 0.428 µM (active)
- AC50 [9]: 1.14 µM (active)
- AC50 [11]: 4.35 µM (active)
- AC50 [6]: 0.191 µM (active)
- AC50 [16]: 0.02 µM (active)
- AC50 (rat CYP2B1, gene 24300): 0.0692 µM (active)

Structure (SMILES): CCc1nn(C)c(C(=O)NCc2ccc(C(C)(C)C)cc2)c1Cl
- AC50 [1]: 34.7 µM (active)
- AC50 [2]: 5.02 µM (active)
- AC50 [3]: 20 µM (active)
- AC50 [4]: 29.4 µM (active)
- outcome [17]: inactive

Structure (SMILES): CCOC(=O)CC(SP(=S)(OC)OC)C(=O)OCC (centres undefined)
- outcome [1]: inactive
- outcome [2]: inactive
- outcome [3]: inactive
- outcome [4]: inactive
- outcome [10]: inactive
- AC50 [12]: 1.98 µM (active)
- AC50 [15]: 0.899 µM (active)
- AC50 [5]: 0.837 µM (active)
- AC50 [7]: 0.459 µM (active)
- outcome [17]: inactive
- AC50 [13]: 0.369 µM (active)
- AC50 [8]: 4.68 µM (active)
- AC50 [9]: 0.752 µM (active)
- AC50 [6]: 0.032 µM (active)
- AC50 [16]: 2.59 µM (active)
- AC50 (rat CYP2B1, gene 24300): 3.83 µM (active)

Structure (SMILES): OC(c1ccc(Cl)cc1)(c1cncnc1)c1ccccc1Cl (centres undefined)
- AC50 [1]: 32.9 µM (active)
- AC50 [3]: 11.7 µM (active)
- AC50 [4]: 29.3 µM (active)
- AC50 [12]: 2.37 µM (active)
- AC50 [15]: 5.75 µM (active)
- AC50 [7]: 6.02 µM (active)
- AC50 [17]: 10 µM (active)
- AC50 [13]: 2.26 µM (active)
- AC50 [9]: 2.35 µM (active)
- AC50 [11]: 3.87 µM (active)
- AC50 [6]: 0.136 µM (active)
- AC50 [16]: 0.0534 µM (active)
- AC50 (rat CYP2B1, gene 24300): 1.17 µM (active)

Structure (SMILES): COc1nc(C)nc(NC(=O)NS(=O)(=O)c2ccccc2CCC(F)(F)F)n1
- outcome [1]: inactive
- outcome [2]: inactive
- outcome [3]: inactive
- outcome [4]: inactive
- outcome [9]: inactive
